Reference: PubChem BioAssay (NCATS)
Inconclusive results are not listed. Unmarked numbers belong to inactive results. The source made the active and inactive calls. Calls follow the shape of the dose curve; as a rule, active = well fitted curve in either direction with a large enough effect (not every such curve was filed as active); inconclusive = small, poorly fitted or top-dose-only effect, or another doubt; inactive = flat fitted curve, though single readings scatter.

assay: Stat Signaling Pathway (AID 446); settings: ME-180 (cervical carcinoma) SIE beta-lactamase reporter, IL-6 stimulated, 5 h; series mostly up to 17.2 µM; activity, negative = inhibition: at the top concentration;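 also: ME-180 cervical cancer cells given 40 pM IL-6 alongside compound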
Procedure: NCGC Assay Overview: The IL-6/STAT signaling pathway was assayed in ME-180 cervical carcinoma cells by a beta-lactamase reporter gene controlled by a STAT Inducible Element (SIE). This reporter is induced by IL-6 at 40 pM AC50 and inhibited by the pan JAK inhibitor, 2-(1,1-Dimethylethyl)-9-fluoro-3,6-dihydro-7H-benz[h]-imidaz[4,5-f]isoquinolin-7-one, at approximately 10 nM AC50. Plated cells were incubated overnight and on the following day, stimulated with 40 pM IL-6 for 5 hrs. The assay was screened at the AC50 of IL-6 activation to identify both inhibitors and activators of IL-6/STAT signaling.
NCGC Assay Protocol Summary: Cells were trypsinized, washed in assay medium (AM, OPTI MEM with 0.5% fetal bovine serum, 0.1 mM nonessential amino acids, 1 mM sodium pyruvate, 10mM HEPES pH 7.3, 100U/ml penicillin, and 100 ug/ml streptomycin) and suspended at 6 x 10e5/ml in AM. Approximately […] cells in 5 uL/well was dispensed into 1536 well plates and the cells were incubated overnight at 37 C. 23 nL of compound were delivered by a pin tool and 1 uL of IL-6 (40 pM final concentration in AM) was added. After centrifugation at 1000 rpm for less than a minute, plates were incubated at 37C for 5 hrs. One uL of detector mix (LiveBLAzerTM, Invitrogen) was added, the plates incubated at room temperature for 2.5 hrs, and fluorescence intensity at 460 and 530 nm emission was measured at 405 nm excitation by an Envision (Perkin Elmer) or Safire II (Tecan). Data were normalized by GeneData to the controls for AC90 stimulation (300 pM IL-6) and to AC90 inhibition (125 nM Jak inhibitor, 40 pM IL-6 in AM).
% is scaled to controls: 0 for no effect and ±100 for the full control effect.

Structure (SMILES) | activity, negative = inhibition | outcome
Oc1ccc(/C=C/c2cc(O)cc(O)c2)cc1 | -18.1% | –
N[C@H](CC(=O)O)C(=O)O | 18.6% [at 38 µM] | –
CN(CCO)CC(O)Cn1cnc2c1c(=O)n(C)c(=O)n2C (stereo not drawn) (tested in a mixture with another compound) | 9.14% | –
CC(=O)Oc1cccc2c1C(=O)c1c(OC(C)=O)cc(C(=O)O)cc1C2=O | 9.11% | –
CN1CCc2c(c3ccccc3n2Cc2ccccc2)C1 | 4.54% | –
CC(=O)Oc1cc(C(F)(F)F)ccc1C(=O)O | 5.53% | –
O=C(O)CCC(=O)c1ccc(-c2ccccc2)cc1 | -3.69% | –
CC(=O)N=c1sc(S(N)(=O)=O)nn1C | – | inactive
O=C(O)Cc1cc(I)c(Oc2ccc(O)c(I)c2)c(I)c1 | – | inactive
Cn1nnnc1SCC1=C(C(=O)O)N2C(=O)[C@@H](NC(=O)[C@H](O)c3ccccc3)[C@H]2SC1 | -3.5% | –
O=C1NCCN1c1ncc([N+](=O)[O-])s1 | -7.76% | –
COc1cc(S(C)=O)ccc1-c1nc2ncccc2[nH]1 (stereo not drawn) | 0.345% | –
CC1(C)S[C@@H]2[C@H](NC(=O)C3(N)CCCCC3)C(=O)N2[C@H]1C(=O)O | -6.21% | –
Cn1cc(NC(=O)c2cc(NC(=O)c3cc(NC=O)cn3C)cn2C)cc1C(=O)NCCC(=N)N | 10.3% | –
Cc1ncc(C[n+]2csc(CCO)c2C)c(N)n1 | 1.25% | –
CCCC(CCC)C(=O)OC1C[C@H]2CC[C@@H](C1)[N+]2(C)C (stereo partly drawn) | 3.53% | –
CCCCC(=O)O[C@H]1CC[C@H]2[C@@H]3CCc4cc(O)ccc4[C@H]3CC[C@]12C | -4.95% | –
Cc1cc(C)c(NC(=O)C[C@H](CC(=O)O)c2cccc3ccccc23)c(C(=O)N2CCC3(CCCC3)CC2)c1 | -21.8% [at 38 µM] | –
O=P(O)(O)OP(=O)(O)O | -5.06% [at 7.69 µM] | –
CCCOc1cc(N)ccc1C(=O)OCCN(CC)CC | 7.68% | –
Cc1cccc(C)c1NC(=O)C1CCCCN1C (stereo not drawn) | 0.849% | –
O=C(O)c1ccc(OCCn2ccnc2)cc1 | 6.49% | –
CC(=O)[C@H]1CC[C@H]2[C@@H]3C=CC4=CC(=O)CC[C@@]4(C)[C@H]3CC[C@]12C | -4.97% | –
CCc1cn([C@H]2C[C@H](O)[C@@H](CO)O2)c(=O)[nH]c1=O | -4.25% | –
N[C@@H](Cc1cc(I)c(Oc2ccc(O)c(I)c2)c(I)c1)C(=O)O | 2.12% | –
Nc1ccc(N=Nc2ccccc2)c(N)n1 | -16.4% | –
CNC(=O)c1c(I)c(C(=O)NCC(=O)Nc2c(I)c(C(=O)O)c(I)c(C(=O)NCCO)c2I)c(I)c(N(C)C(C)=O)c1I | -6.57% | –
CCSc1ccc2c(c1)N(CCCN1CCN(C)CC1)c1ccccc1S2 | -7.41% | –
